This passage reports cytotoxicity call results from the antibiotic and cytotoxicity screens of Wong et al. (2023).

SMILES strings stand for the structures. Out of some 39,000 compounds screened, about 3,300 (8.5%) were called active. For the sample, actives were picked, then their nearest neighbours and some compounds at random.

This assay has as its system HepG2. Briefly: cytotoxicity call (relative viability < 0.9). The settings on record: 10 µM.
As for `O=c1c(O)cc([C@H]2Oc3cc(O)cc(O)c3C[C@H]2O)c2cc([C@H]3Oc4cc(O)cc(O)c4C[C@H]3O)cc(O)c(O)c1-2`, the cytotoxicity call is “inactive”.
The same measure for `COc1ccc(S(=O)(=O)Nc2ccc3c(c2)C(=O)N([C@H](C)CO)C[C@H](C)[C@H](CN(C)S(=O)(=O)c2cn(C)cn2)O3)cc1`: “inactive”; for `C[C@@H]1CN([C@@H](C)CO)C(=O)c2cc(NS(=O)(=O)c3cccs3)ccc2O[C@@H](C)CCCCO[C@H]1CN(C)C(=O)Nc1ccc(F)cc1`: “inactive”; for `Cc1ccc(S(=O)(=O)N(C)C[C@H]2Oc3ncc(Br)cc3C(=O)N([C@H](C)CO)C[C@@H]2C)cc1`: “inactive”.
On to `C[C@H]1CN([C@@H](C)CO)C(=O)c2cccc(NS(=O)(=O)c3ccc(F)cc3)c2O[C@@H]1CN(C)Cc1ccc(-c2ccccc2)cc1`, for which the cytotoxicity call is “inactive”.
On to `C[C@H]1CN([C@@H](C)CO)C(=O)Cc2cc(NC(=O)Nc3ccc(C(F)(F)F)cc3)ccc2O[C@H]1CN(C)Cc1ccccc1`, for which the cytotoxicity call was “active”.
The entry for `C[C@@H]1CN([C@H](C)CO)C(=O)c2cc(NS(=O)(=O)c3ccc(F)cc3)ccc2O[C@@H](C)CCCCO[C@@H]1CN(C)C(=O)Cc1ccccc1` is “inactive”.
For `CC(C)(c1cc(Br)c(O)c(Br)c1)c1cc(Br)c(O)c(Br)c1`, the cytotoxicity call is “inactive”.
For the molecule `COc1ccc(NC(=O)Nc2ccc3c(c2)C(=O)N([C@H](C)CO)C[C@H](C)[C@@H](CN(C)Cc2ccncc2)OCCCC[C@@H](C)O3)cc1`, the cytotoxicity call is “inactive”.
The same measure for `CSc1ccc(-c2nnn(CC(N)=O)n2)cc1`: “inactive”; for `CC(C)(C)NC[C@@H](O)CSc1nc(-c2ccc(C(N)=O)s2)cs1`: “inactive”.
Take `COc1cc(C(=O)NC2CCN(C)CC2)ccc1Nc1ncc2c(n1)N(C1CCC(O)CC1)CCC(=O)N2C` (configuration not stated): the cytotoxicity call is “inactive”.
The entry for `C[C@H](CO)N1C[C@H](C)[C@@H](CN(C)C(=O)Nc2ccc(F)cc2)OCCCC[C@H](C)Oc2ccc(NC(=O)CCC(F)(F)F)cc2C1=O` is “inactive”.
The same measure for `COc1ccc(NC(=O)Nc2ccc3c(c2)C(=O)N([C@H](C)CO)C[C@@H](C)[C@H](CN(C)C(=O)NC2CCCCC2)OCCCC[C@@H](C)O3)cc1`: “inactive”; for `C[C@@H]1CN([C@H](C)CO)C(=O)c2cc(NC(=O)C3CC3)ccc2O[C@@H]1CN(C)S(=O)(=O)c1ccc(Cl)cc1`: “inactive”; for `COc1ccc2c3c([nH]c2c1)[C@@H](CO)N(C[C@]13CCN(CC1)CC1CCCC1)C(=O)Nc1cccc(c1)F`: “active”.
The entry for `Nc1ccn([C@@H]2O[C@H](CO)[C@@H](O)[C@H]2O)c(=O)n1` is “inactive”.
Take `CS(=O)(=O)N1C[C@@H](O)COC[C@@H]2O[C@H](CC(=O)NCc3ccccc3)CC[C@H]21`: the cytotoxicity call was “inactive”.
The same measure for `C[C@@H]1CN([C@@H](C)CO)C(=O)Cc2cc(NC(=O)CCC(F)(F)F)ccc2O[C@H]1CN(C)Cc1ccc(Cl)c(Cl)c1`: “active”.
The entry for `C[C@H](CO)N1C[C@H](C)[C@H](CN(C)C(=O)c2cccnc2)Oc2ncc(-c3ccc(C(=O)N(C)C)cc3)cc2C1=O` is “inactive”; for `C[C@@H]1CN([C@H](C)CO)C(=O)c2cc(NC(=O)Nc3ccccc3)ccc2O[C@H]1CN(C)C(=O)Nc1ccc(C(F)(F)F)cc1` it is “inactive”.
The entry for `C[C@@H]1CN([C@@H](C)CO)S(=O)(=O)c2ccc(Br)cc2O[C@H]1CN(C)C(=O)C1CCCCC1` is “inactive”; for `C[C@@H]1CCCCO[C@H](CN(C)C(=O)Nc2cccc3ccccc23)[C@H](C)CN([C@H](C)CO)C(=O)c2cc(NC(=O)C3CCCCC3)ccc2O1` it is “active”; for `COc1ccc(NC(=O)Nc2ccc3c(c2)C(=O)N([C@@H](C)CO)C[C@H](C)[C@H](CN(C)C(=O)Nc2cccc4ccccc24)O3)cc1` it is “active”.
Turning to `COc1ccc(NC(=O)N(C)C[C@H]2Oc3c(NS(C)(=O)=O)cccc3C(=O)N([C@H](C)CO)C[C@H]2C)cc1`, the cytotoxicity call was “inactive”.
The entry for `C[C@H]1CCCCO[C@H](CN(C)Cc2ccc(Cl)c(Cl)c2)[C@@H](C)CN([C@@H](C)CO)C(=O)c2cc(NS(C)(=O)=O)ccc2O1` is “inactive”; for `C[C@@H]1CN([C@@H](C)CO)C(=O)Cc2cc(NS(=O)(=O)c3cn(C)cn3)ccc2O[C@@H]1CN(C)Cc1ccc(C(=O)O)cc1` it is “inactive”.
The same measure for `C[C@@H]1CN([C@H](C)CO)C(=O)c2cc(NC(=O)Nc3ccccc3)ccc2O[C@@H]1CN(C)CC1CCCCC1`: “inactive”; for `Cc1noc(C)c1NC(=O)Nc1ccc2c(c1)C(=O)N([C@H](C)CO)C[C@H](C)[C@@H](CN(C)C(=O)Nc1c(C)noc1C)OCCCC[C@@H](C)O2`: “inactive”.
The same measure for `c1nc2c(c(N3CCOCC3)n1)CCNCC2`: “inactive”; for `CC(=O)c1ccccc1OC[C@@H](O)CN(CCO)CCO`: “inactive”; for `COc1ccc(CN(C)C[C@@H]2OCCCC[C@@H](C)Oc3ccc(NC(=O)Nc4cccc5ccccc45)cc3C(=O)N([C@H](C)CO)C[C@H]2C)cc1`: “active”.
In the case of `C[C@@H]1CN([C@@H](C)CO)C(=O)c2cccc(NS(=O)(=O)c3ccc(F)cc3)c2O[C@@H]1CN(C)S(=O)(=O)c1cccs1`, the cytotoxicity call is “inactive”.
The entry for `O=C(C[C@H]1CC[C@H]2[C@@H](COC[C@@H](O)CN2C(=O)c2ccccc2)O1)N1CCOCC1` is “inactive”; for `CCS(=O)(=O)NCC[C@@H]1CC[C@@H](NC(=O)Cc2ccccn2)[C@@H](CO)O1` it is “inactive”; for `O=C(NO)c1cn(-c2ccc(C[C@H]3C(=O)O[C@@H](Cc4ccccc4)[C@H]4[C@@H]5C=CCCC=C5CN43)cc2)nn1` it is “active”.
The same measure for `C[C@@H]1CN([C@@H](C)CO)C(=O)Cc2cc(NC(=O)Nc3cccc4ccccc34)ccc2O[C@H]1CN(C)C(=O)Nc1ccc2c(c1)OCO2`: “inactive”.
The same measure for `C[C@H]1CN([C@@H](C)CO)C(=O)c2cccc(NC(=O)c3cnccn3)c2O[C@H]1CN(C)S(=O)(=O)c1ccc(F)cc1`: “inactive”; for `CC(C)N1C[C@H](C)[C@@H](CN(C)Cc2ccc(Oc3ccccc3)cc2)Oc2c(NC(=O)c3ccncc3)cccc2C1=O`: “inactive”; for `C[C@@H]1CN([C@H](C)CO)C(=O)c2cc(NC(=O)Nc3ccc(C(F)(F)F)cc3)ccc2O[C@@H](C)CCCCO[C@@H]1CN(C)Cc1ccc2c(c1)OCO2`: “active”.
For `CCCN(C)C[C@H]1OCCCC[C@@H](C)Oc2ccc(NC(=O)c3ccccc3)cc2C(=O)N([C@H](C)CO)C[C@H]1C`, the cytotoxicity call is “inactive”.
The same measure for `C[C@H]1CN([C@@H](C)CO)C(=O)Cc2cc(NC(=O)Nc3ccc(C(F)(F)F)cc3)ccc2O[C@@H]1CN(C)Cc1ccc2c(c1)OCO2`: “inactive”; for `O=C1C(O)=C(C2CCC(c3ccc(Cl)cc3)CC2)C(=O)c2ccccc21` (configuration not stated): “active”; for `COc1cccc(S(=O)(=O)N2C[C@H](O)COC[C@@H]3O[C@H](CC(=O)N4CCN(C)CC4)CC[C@H]32)c1`: “inactive”.
The entry for `Cc1nnc(N2CCC[C@]3(CN(C(=O)CO)CCO3)C2)o1` is “inactive”; for `CO[C@H]1O[C@H](CO)[C@@H](OC(=O)Nc2cccc(F)c2)[C@@H]2OC(=O)[C@H](Cc3cccc(Br)c3)C/C=C/C[C@@H](Cc3cccc(Br)c3)C(=O)O[C@@H]12` it is “inactive”; for `O=C(Cc1ccncc1)Nc1ccc2c(c1)[C@H]1C[C@H](CC(=O)N3CCc4ccccc4C3)O[C@H](CO)[C@H]1O2` it is “inactive”.
For the molecule `C[C@@H]1CN([C@H](C)CO)C(=O)c2cc(NC(=O)C3CCCCC3)ccc2O[C@@H](C)CCCCO[C@@H]1CN(C)Cc1ccc(C(=O)O)cc1`, the cytotoxicity call is “inactive”.
The entry for `C[C@H](CO)N1C[C@H](C)[C@@H](CN(C)Cc2ccc(C(F)(F)F)cc2)Oc2ccc(NC(=O)Nc3cccc4ccccc34)cc2CC1=O` is “inactive”.
The entry for `C[C@H]1CN([C@@H](C)CO)C(=O)c2cccc(NS(=O)(=O)c3ccc(Cl)cc3)c2O[C@H]1CN(C)Cc1ccc(-c2ccccc2)cc1` is “inactive”; for `C[C@H]1CN([C@@H](C)CO)C(=O)Cc2cc(NC(=O)Nc3ccc(C(F)(F)F)cc3)ccc2O[C@H]1CN(C)Cc1ccc(Cl)c(Cl)c1` it is “active”.
With `O=c1nc(C(F)(F)F)[nH]c2nc[nH]c12`, the cytotoxicity call was “inactive”.
The same measure for `C[C@@H]1CN([C@@H](C)CO)C(=O)c2cc(NC(=O)Nc3ccccc3)ccc2O[C@@H](C)CCCCO[C@H]1CN(C)Cc1ccccc1`: “inactive”; for `CCC1(O)C(=O)OCc2c1cc1n(c2=O)Cc2cc3cc(O)ccc3nc2-1` (configuration not stated): “inactive”.
Regarding `COc1ccc(S(=O)(=O)Nc2ccc3c(c2)C(=O)N([C@H](C)CO)C[C@@H](C)[C@H](CN(C)C(=O)Nc2ccc(C(F)(F)F)cc2)OCCCC[C@H](C)O3)cc1`, the cytotoxicity call is “inactive”.
The entry for `C[C@@H]1CN([C@H](C)CO)S(=O)(=O)c2ccc(Br)cc2O[C@@H]1CN(C)CC1CCOCC1` is “inactive”; for `COc1ccc2c3c([nH]c2c1)[C@H](CO)N(C[C@]13CCN(CC1)Cc1ccccc1OC)C(=O)Nc1ccc(cc1)F` it is “inactive”; for `C[C@@H]1CN([C@@H](C)CO)C(=O)c2cccc(NS(=O)(=O)c3ccccc3)c2O[C@@H]1CN(C)S(=O)(=O)c1ccccc1` it is “inactive”.
With `CC(C)NC(=O)Nc1ccc2c(c1)C(=O)N([C@@H](C)CO)C[C@@H](C)[C@@H](CN(C)Cc1ccc(Oc3ccccc3)cc1)O2`, the cytotoxicity call was “inactive”.
In the case of `C[C@@H]1CCCCO[C@H](CN(C)C(=O)Nc2cccc3ccccc23)[C@H](C)CN([C@@H](C)CO)C(=O)c2cc(NC(=O)NC3CCCCC3)ccc2O1`, the cytotoxicity call is “active”.
The entry for `C[C@H]1CN([C@@H](C)CO)C(=O)Cc2cc(NC(=O)C3CCCCC3)ccc2O[C@@H]1CN(C)Cc1ccc(C(F)(F)F)cc1` is “active”; for `O=C(Nc1nccs1)[C@H]1[C@H](CO)[C@H]2Cn3c(cccc3=O)[C@@H]1N2C(=O)C1CC1` it is “inactive”.
